Measurements: PubChem BioAssay AID504408 (Broad Institute, 2011)
The campaign covered roughly 300,000 compounds. About 5,200 (1.7%) were called active.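 Rule for the calls: active = mean replicate activation of at least 50% with a set share of replicates each reaching 50%; inconclusive = only one of those two conditions met; inactive = mean below 50% and too few replicates reaching it.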 What follows is part of a selection rich in actives, with near analogues and random picks from the rest.

Test: HSF-1 response element luciferase induction – NIH3T3-HGL cells, MG132 stress, luminescence, single point, primary screen (AID 504408);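 note: 0% = median of the neutral control wells and 100% = twice that signal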
Details: NIH3T3-HGL HSF-1 luciferase reporter, MG132, 8 h; at 9 µM; active compounds read high; 100% = twice DMSO control signal
For `O=C(NCCN1CCOCC1)c1ccc2c(c1)N(Cc1ccc(Cl)cc1)CCS2`, the activation was 16.5% (inactive).
In the case of `C=CS(=O)c1sc(Cl)c(N2CCOCC2)c1[N+](=O)[O-]` (configuration not stated), the activation was 103% (active).
In the case of `Cc1onc(-c2c(F)cccc2Cl)c1C(=O)N(C)CC(=O)Nc1cccc(F)c1`, the activation was -3.94% (inactive).
In the case of `O=C(CSc1nc2[nH]ncc2c(=O)[nH]1)Nc1ccc(F)cc1`, the activation was -14.4% (inactive).
In the case of `Cc1ccc(NC(=O)CSCC(=O)Nc2sccc2C#N)cc1`, the activation was -2.79% (inactive).
For `[O-][n+]1ccc(OCc2ccccc2)cc1`, the activation was -6.48% (inactive).
In the case of `FC(F)Oc1ccc(NC(=S)NCc2ccco2)cc1Cl`, the activation was 7.43% (inactive).
For `Cc1ccc(-c2csc(NC3OC(=O)c4ccccc43)n2)cc1` (configuration not stated), the activation was 81.1% (active).
In the case of `C/[N+]([O-])=C\c1ccc([N+](=O)[O-])o1`, the activation was -2.43% (inactive).
With `CCOC(=O)c1c(C)[nH]c(C(=O)OCC(=O)N2CCCC2=O)c1C` the activation was 16.4% (inactive).
With `COc1ccc(C2CC(c3cccs3)=NN2c2nc(C)c(C(C)=O)s2)cc1OC` (configuration not stated) the activation was 149% (active).
With `Cc1ccc(S(=O)(=O)N(C)c2ccc(OCC(=O)OCc3ccc(C#N)cc3)cc2)cc1` the activation was -4.36% (inactive).
With `COc1ccc(OCC(=O)Nc2nnc(-c3ccco3)s2)cc1` the activation was 3.21% (inactive).
With `NC1=NC(c2ccc([N+](=O)[O-])cc2)N(c2ccc(F)cc2)C(N)=N1` (configuration not stated) the activation was -0.817% (inactive).
In the case of `COc1ccc(-c2c(C#Cc3ccccc3)c3ccccc3n2C)cc1`, the activation was 64.2% (active).
For `Nc1nc(Nc2ccccc2)nc(NCCO)c1[N+](=O)[O-]`, the activation was 12.4% (inactive).
For `C(=N\Nc1ccc2ccccc2n1)/c1ccc2c(c1)OCO2`, the activation was -41.8% (inactive).
With `Cc1ccc(S(=O)(=O)NCCC(=O)OCC(=O)N(C)c2ccccc2)cc1` the activation was 2.24% (inactive).
For `Cc1ccc(OCC(=O)Nc2nnc(-c3ccco3)s2)cc1`, the activation was 2.22% (inactive).
With `Cc1cccc(N2CC(C(=O)Nc3ccccc3N3CCCC3)CC2=O)c1C` (configuration not stated) the activation was -9.91% (inactive).
With `CC(=O)Cn1ncc(N2CCOCC2)c(Br)c1=O` the activation was -14.8% (inactive).
With `Nc1cccnc1Sc1ccccc1` the activation was 7.53% (inactive).
With `COc1cc(/C=C(\C#N)c2nc3ccccc3[nH]2)ccc1O` the activation was 20.9% (inactive).
In the case of `CC1C(=O)N2CCCc3cc(S(=O)(=O)NCc4ccc(F)cc4)cc1c32` (configuration not stated), the activation was 5.48% (inactive).
In the case of `Cc1nc(NC(=O)c2ccc3c(c2)OCCO3)ccc1Br`, the activation was 58.7% (active).
In the case of `O=C(NNC(=O)c1cc2c(s1)CCCC2)c1ccccc1`, the activation was 5.42% (inactive).
For `Cn1c(CCN2CCCCCC2)nc2cc(NC(=O)Nc3ccccc3)ccc21`, the activation was 276% (active).
In the case of `c1cnc(Nc2nc(-c3ccc4ccccc4c3)cs2)nc1`, the activation was 38.8% (inactive).
With `O=C(c1ccc(Cl)cc1)c1cnc(Nc2ccccc2)s1` the activation was 34.7% (inactive).
With `CCOC(=O)C(C)n1cnc2sc(C)c(C)c2c1=O` (configuration not stated) the activation was 6.07% (inactive).
For `CC(=O)Nc1ccc(NC(=O)C(C)OC(=O)c2ccccc2C(=O)c2ccc(Cl)c([N+](=O)[O-])c2)cc1` (configuration not stated), the activation was 27.5% (inactive).
In the case of `Clc1ccc2nc(CSc3ccccc3)cn2c1`, the activation was 70.2% (active).
With `Clc1ccc(-c2ncc3ccccn23)c(Cl)c1` the activation was 69.3% (active).
In the case of `CN(C(=O)CSc1nnc(-c2c[nH]c3ccccc23)o1)C1CCS(=O)(=O)C1` (configuration not stated), the activation was 20.1% (inactive).
In the case of `CCCCC(=O)N/N=C(\C)CC(=O)Nc1cc(Cl)ccc1OC`, the activation was 72.1% (active).
In the case of `CC(C)CCNC(=O)c1ccc2c(Cl)c3c(nc2c1)CCC3`, the activation was -56.3% (inactive).
In the case of `CCC(=O)Nc1ccc2c(c1)nc(CCN1CCN(c3ccccn3)CC1)n2C`, the activation was 27.9% (inactive).
In the case of `Cc1ccc(S(=O)(=O)N2CCCCC2)cc1C(=O)N(C)CC(=O)Nc1cccc(F)c1`, the activation was 5.46% (inactive).
With `COCCCn1c(SCC(=O)Nc2oc(C)c3c(C)n[nH]c(=O)c23)nc2sc3c(c2c1=O)CCC3` the activation was 0.458% (inactive).
For `Cc1ccc(N(Cc2ccc(C(=O)Nc3ccccc3C(=O)NCc3ccco3)cc2)S(C)(=O)=O)cc1C`, the activation was 87.4% (active).
In the case of `O=C(Nn1c(SCc2ccc([N+](=O)[O-])cc2)nc2ccccc2c1=O)c1ccc(F)cc1`, the activation was 51.9% (active).
For `CCc1cc(C(c2ccccc2OC)N2CCOCC2)c(NC(=O)c2ccccc2)s1` (configuration not stated), the activation was 68.8% (active).
In the case of `N#CCN(C(=O)COC(=O)C1CC2CCCC(C1)C2=O)c1ccccc1` (configuration not stated), the activation was -11.4% (inactive).
For `CC(C)(C)N1C(=O)[C@H]2[C@@H](c3ccc(Br)cc3)N3C(=O)N(c4cccc(Cl)c4)C(=O)[C@@]3(C)[C@H]2C1=O`, the activation was -6% (inactive).
For `CN(c1ccc(C(=O)N2CCc3ccccc3C2)cc1)S(C)(=O)=O`, the activation was 57.9% (active).
With `COc1ccc(-c2cc(C(=O)N/N=C/c3cccnc3)c3ccccc3n2)c(OC)c1` the activation was 5.29% (inactive).
For `CN(CC(=O)NNC(=O)CNC(=O)c1ccccc1Cl)S(=O)(=O)c1ccc(Cl)cc1`, the activation was -6.99% (inactive).
In the case of `CC(=O)c1c(C)oc2ccc(NS(=O)(=O)c3ccccc3)cc12`, the activation was 18.1% (inactive).
With `COc1cc(C2C(C(=O)c3cccs3)=C(O)C(=O)N2CCN2CCOCC2)ccc1OCCC(C)C` (configuration not stated) the activation was -4.43% (inactive).
In the case of `N#CC1(NC(=O)COC(=O)Cc2n[nH]c(=O)c3ccccc23)CCCCC1`, the activation was 3.96% (inactive).
In the case of `Cc1ccccc1Nc1nc(N)nc(CSc2ccccc2)n1`, the activation was 118% (active).
For `CCc1ccc(CN2C(=O)c3ccccc3C2C(=O)NCC2CCCO2)cc1` (configuration not stated), the activation was 62.2% (active).
In the case of `Cc1ccc(C(=O)OCc2nc(N)nc(Nc3ccccc3C)n2)cc1`, the activation was -1.52% (inactive).
In the case of `O=C(NC1CCCC1)c1ccc(Br)s1`, the activation was 7.08% (inactive).
With `CN(C1CCS(=O)(=O)C1)S(=O)(=O)c1ccc2ccccc2c1` (configuration not stated) the activation was -4.34% (inactive).
With `COc1ccc(C(=O)Nc2ccccc2C(=O)NCc2ccco2)cc1` the activation was 10.2% (inactive).
With `CC(C)Oc1ccc(S(=O)(=O)N2CCOCC2)cc1NC(=O)C1CSC2(C)CCC(=O)N12` (configuration not stated) the activation was 0.413% (inactive).
With `Nc1ccc(C(=O)N2CCN(S(=O)(=O)c3ccc(Cl)cc3)CC2)cc1[N+](=O)[O-]` the activation was 17.9% (inactive).
With `O=C(NCC(c1ccco1)N1CCc2ccccc21)c1cccc(F)c1` (configuration not stated) the activation was 33.2% (inactive).
In the case of `COc1ccc2oc(C(=O)NCc3ccco3)c(C)c2c1`, the activation was 6.69% (inactive).
With `COc1ccc(S(=O)(=O)N2CCCCC2)cc1NC(=O)COc1ccccc1` the activation was 4.76% (inactive).
With `O=C(Nc1ccc(Cl)cn1)Nc1cccs1` the activation was 69.7% (active).
With `CCOC(=O)C1=C(CN2CCc3ccccc32)NC(=O)NC1c1ccc(Cl)cc1` (configuration not stated) the activation was 58.6% (active).
For `Cc1nnc(N/N=C/c2cccs2)[nH]c1=O`, the activation was -4.02% (inactive).
With `Cc1ccc(OCCNC(=O)CNC(=O)c2ccc(C)c(C)c2)cc1` the activation was 16.2% (inactive).
With `O=C(c1ccncc1)N1CCN(S(=O)(=O)c2cccc([N+](=O)[O-])c2)CC1` the activation was 4.99% (inactive).
With `O=C1[C@H]2[C@@H](c3ccc(F)cc3)N3C(=O)N(c4ccc(C(F)(F)F)cc4)C(=O)[C@@]3(Cc3ccccc3)[C@H]2C(=O)N1C1CCCCC1` the activation was -4.57% (inactive).
With `c1ccc(-n2ncc3c(N4CCCC4)ncnc32)cc1` the activation was 41.2% (inactive).
With `Cc1ccc(NNC(=O)c2cccs2)cc1Cl` the activation was 69.2% (active).
For `O=C(NCCNc1ccc([N+](=O)[O-])cc1Cl)c1ccccc1F`, the activation was 18.7% (inactive).
For `NC(=S)N/N=C/c1ccc([N+](=O)[O-])cc1`, the activation was 19.9% (inactive).
For `Nc1cccc2c1C(=O)N(Cc1nnc(-c3ccccc3Br)o1)C2=O`, the activation was 54.8% (active).
For `CC1(c2nnc(Cc3ccccc3)o2)CC(c2ccccc2F)=NO1` (configuration not stated), the activation was 4.53% (inactive).
In the case of `Cc1ccc(C(=O)Nc2nc3ccc(Cl)cc3s2)o1`, the activation was 44.3% (inactive).
For `COc1ccc(-c2nnc3ccc(SCc4ccccc4)nn23)cc1`, the activation was 16% (inactive).
For `CC(OC(=O)c1ccc(-n2cnnn2)cc1)C(=O)NCc1ccccc1` (configuration not stated), the activation was -14% (inactive).
With `Cc1ccc(-n2nc(C)c(/C=N/NC(=O)c3cccs3)c2Cl)cc1` the activation was -8.54% (inactive).
For `O=C(CSc1ccc(-c2cccs2)nn1)Nc1ccccc1F`, the activation was -2.98% (inactive).
For `CC(=O)c1c(C)[nH]c(C(=O)COC(=O)CCOc2ccc(C)cc2)c1C`, the activation was -0.193% (inactive).
With `CCC1Nc2ncnc(N3CCN(c4ccccc4)CC3)c2N(Cc2ccc(Cl)cc2)C1=O` (configuration not stated) the activation was 22.3% (inactive).
In the case of `O=C(COC(=O)c1ncc(Cl)c(Cl)c1Cl)NCc1cccs1`, the activation was -3.74% (inactive).
In the case of `CCC(=O)Nc1ccc(C(=O)Nc2cc(C)on2)cc1`, the activation was 11.5% (inactive).
With `COc1cccc(NC(=S)NCc2ccco2)c1` the activation was 19.7% (inactive).
With `CCOC(=O)C1=C(c2ccccc2)NC(=O)NC1c1cc(OC)c(OC)cc1OC` (configuration not stated) the activation was -12.4% (inactive).
With `Oc1ccc(CN2CCN(c3ncccn3)CC2)cc1` the activation was 7.28% (inactive).
For `CC(=O)c1c(C)[nH]c(C(=O)CN2C(=O)NC(C)(C)C2=O)c1C`, the activation was -22.1% (inactive).
With `CN(C)CCCN(C(=O)c1ccc(S(=O)(=O)N2CCCCCC2)cc1)c1nc2cc3c(cc2s1)OCCO3` the activation was -46.2% (inactive).
For `CCn1c2ccc(F)cc2c2nnc(SCCN3CCOCC3)nc21`, the activation was -5.84% (inactive).
In the case of `CN1CCN(C2Cc3ccc(Cl)cc3Sc3ccc(F)cc32)CC1` (configuration not stated), the activation was -3.39% (inactive).
For `Cn1cc([N+](=O)[O-])c(C(=O)Nc2ccc3c(c2)OCCO3)n1`, the activation was 48.7% (inactive).
With `c1ccc(-c2c[nH]c(-c3ccccc3)c2)cc1` the activation was -83.8% (inactive).
In the case of `COc1ccc(C(=O)CCC(=O)Nc2cccnc2)c(OC)c1`, the activation was 11.9% (inactive).
